Laboratory results published in PubChem BioAssay (NCATS).
Records with an inconclusive call do not appear. A number with no mark means an inactive call. Active and inactive are the calls of the source. Calls come from the whole dose curve; as a rule, active = well fitted curve in the direction sought with a large enough effect; inconclusive = small, poorly fitted or top-dose-only effect, or another doubt; inactive = no such curve, though single readings can be large; an effect the other way counts as inactive or inconclusive.

Legend:
[1] = qHTS of pediatric cancer cell lines to identify multiple opportunities for drug repurposing: Primary screen for A673 cells (AID 1347092); note: nearly all actives have a fitted effect of over 45% in size
Summary of the method: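 Luminescence from CellTiter-Glo, taken after 15 min at room temperature, served as the proxy for metabolically active cells following 48 h treatment. Both potency and efficacy were taken from curves fitted to the titration data.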

[2] = qHTS of pediatric cancer cell lines to identify multiple opportunities for drug repurposing: Primary screen for SK-N-MC cells (AID 1347093)
Summary of the method: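 Metabolically active cells were quantified by ATP-dependent luminescence (CellTiter-Glo, 15 min at room temperature) following 48 h treatment. Cells had been plated at 500-1,000 per well and settled for 5 h beforehand.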

[3] = qHTS of pediatric cancer cell lines to identify multiple opportunities for drug repurposing: Primary screen for BT-37 cells (AID 1347094)
Summary of the method: (§1)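 Cells plated at 500-1,000/well in growth medium, compounds added after 5 h. MIPE tested at 11 points (from 0.78 nM), NPC at 8 points (from 0.59 nM). CellTiter-Glo luminescence after 48 h; concentration-response curves from primary screen.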

[4] = qHTS of pediatric cancer cell lines to identify multiple opportunities for drug repurposing: Primary screen for NB-EBc1 cells (AID 1347095)
Summary of the method: as §1

[5] = qHTS of pediatric cancer cell lines to identify multiple opportunities for drug repurposing: Primary screen for U-2 OS cells (AID 1347096); note: nearly all actives have a fitted effect of over 50% in size
Summary of the method: (§2)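 Viability after 48 h compound treatment at 37C, 500-1,000 cells/well, read as ATP luminescence with CellTiter-Glo. Primary screens used 11-point (MIPE, 0.78 nM-46 µM) or 8-point (NPC, 0.59 nM-46 µM) final concentrations; follow-up screens used 11-point dilutions.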

[6] = qHTS of pediatric cancer cell lines to identify multiple opportunities for drug repurposing: Primary screen for Saos-2 cells (AID 1347097); note: nearly all actives have a fitted effect of over 40% in size
Summary of the method: as §1

[7] = qHTS of pediatric cancer cell lines to identify multiple opportunities for drug repurposing: Primary screen for SK-N-SH cells (AID 1347098); note: nearly all actives have a fitted effect of over 65% in size
Summary of the method: (§3)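 Cells (500-1,000/well) rested 5 h, then received compounds for 48 h; metabolically active cells were measured by CellTiter-Glo luminescence. Final concentrations spanned up to 46 µM (MIPE, 11-point) or 0.59 nM-46 µM (NPC, 8-point) in primary screens, 11-point in follow-ups.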

[8] = qHTS of pediatric cancer cell lines to identify multiple opportunities for drug repurposing: Primary screen for NB1643 cells (AID 1347099); note: nearly all actives have a fitted effect of over 50% in size
Summary of the method: as §1

[9] = qHTS of pediatric cancer cell lines to identify multiple opportunities for drug repurposing: Primary screen for LAN-5 cells (AID 1347100)
Summary of the method: as §2

[10] = qHTS of pediatric cancer cell lines to identify multiple opportunities for drug repurposing: Primary screen for BT-12 cells (AID 1347101); note: nearly all actives have a fitted effect of over 25% in size
Summary of the method: as §3
Potency is the fitted concentration of half-maximal effect.

Compound | Potency [1] | Potency [2] | Potency [3] | Potency [4] | Potency [5] | Potency [6] | Potency [7] | Potency [8] | Potency [9] | Potency [10]
COC1=C2C[C@@H](C)C[C@H](OC)[C@@H](O)[C@@H](C)C=C(C)[C@H](OC(N)=O)[C@@H](OC)C=CC=C(C)C(=O)NC(=CC1=O)C2=O | 4690 nM (active) | 1050 nM (active) | 4320 nM (active) | 743 nM (active) | inactive | inactive | 2410 nM (active) | 4180 nM (active) | 8330 nM (active) | 6110 nM (active)
c1coc(CNc2ncnc3nc[nH]c23)c1 | inactive | inactive | inactive | inactive | inactive | inactive | inactive | inactive | – | –
C=CC1=C(C(=O)O)N2C(=O)[C@@H](NC(=O)C(=NO)c3csc(N)n3)[C@H]2SC1 | inactive | inactive | inactive | inactive | inactive | inactive | inactive | inactive | inactive | inactive
C[C@@]12C[C@@]3(O)O[C@@H](O1)[C@]1(COC(=O)c4ccccc4)[C@@H]3C[C@@]12O[C@@H]1O[C@H](CO)[C@@H](O)[C@H](O)[C@@H]1O | inactive | inactive | inactive | inactive | inactive | inactive | inactive | inactive | inactive | –
O=C(CCCCCCC(=O)Nc1cccnc1)NO | 11800 nM (active) | 2960 nM (active) | 19300 nM (active) | 4180 nM (active) | 11800 nM (active) | 13200 nM (active) | 6070 nM (active) | 2960 nM (active) | 2640 nM (active) | –
OC[C@H]1OC(O)C[C@@H](O)[C@H]1O (stereo not given in full) | inactive | inactive | inactive | inactive | inactive | inactive | inactive | inactive | inactive | –
CC(=O)NCC(=O)N1[C@H]2CC[C@H]1c1cc(Nc3ncc(C(F)(F)F)c(NC4CCC4)n3)ccc12 | 3720 nM (active) | 118 nM (active) | 24300 nM (active) | 66.2 nM (active) | inactive | 743 nM (active) | 1080 nM (active) | 1180 nM (active) | 33.2 nM (active) | 24300 nM (active)
C[C@@H](Cc1cc2c(c(C(N)=O)c1)N(CCCO)CC2)NCCOc1ccccc1OCC(F)(F)F | inactive | inactive | inactive | inactive | inactive | inactive | inactive | inactive | – | –
COc1cc([C@@H]2c3cc4c(cc3[C@@H](O[C@@H]3O[C@@H]5CO[C@@H](c6cccs6)O[C@@H]5[C@H](O)[C@@H]3O)[C@H]3COC(=O)[C@H]23)OCO4)cc(OC)c1O | 372 nM (active) | 93.5 nM (active) | 217 nM (active) | 37.2 nM (active) | 3720 nM (active) | 590 nM (active) | 5410 nM (active) | 132 nM (active) | 37.2 nM (active) | 6110 nM (active)
O=C(O)C(=O)Nc1cccc(C2=NN=N[N]2)c1 | inactive | inactive | inactive | inactive | inactive | inactive | inactive | inactive | inactive | inactive
O=c1c(O)c(-c2ccc(O)c(O)c2)oc2cc(O)ccc12 | 29600 nM (active) | 20900 nM (active) | 24300 nM (active) | 23500 nM (active) | inactive | 16600 nM (active) | 27100 nM (active) | 20900 nM (active) | – | –
OCc1ccccc1O[C@@H]1O[C@H](CO)[C@H](O)[C@H](O)[C@H]1O | inactive | inactive | inactive | inactive | inactive | inactive | inactive | inactive | inactive | –
O=C(O)C[C@H](O)C[C@H](O)C=Cc1c(C2CC2)nc2ccccc2c1-c1ccc(F)cc1 | 3720 nM (active) | 4690 nM (active) | 15300 nM (active) | 20900 nM (active) | 9350 nM (active) | 833 nM (active) | 4820 nM (active) | 9350 nM (active) | – | –
O=C1NC(=O)C(=Cc2ccc3nccc(-c4ccncc4)c3c2)S1 | 187 nM (active) | 16.6 nM (active) | 432 nM (active) | 118 nM (active) | 1870 nM (active) | 372 nM (active) | 1360 nM (active) | 1320 nM (active) | 743 nM (active) | 385 nM (active)
COc1cc(C)c(Sc2cnc(NC(=O)c3ccc(CNC(C)C(C)(C)C)cc3)s2)cc1C(=O)N1CCN(C(C)=O)CC1 (stereo not given) | 2350 nM (active) | 2090 nM (active) | 7690 nM (active) | 743 nM (active) | inactive | inactive | 4820 nM (active) | 3720 nM (active) | 1660 nM (active) | 19300 nM (active)
CCOC(=O)[C@H](CCc1ccccc1)N[C@@H](C)C(=O)N1[C@@H](C(=O)O)C[C@H]2CCC[C@@H]21 | 9350 nM (active) | 1870 nM (active) | 21700 nM (active) | 18700 nM (active) | 18700 nM (active) | 14800 nM (active) | 4820 nM (active) | 3320 nM (active) | 13200 nM (active) | 24300 nM (active)
COc1ccc(Nc2cc(-c3cnc(N)nc3)nc(N3CCOCC3)n2)cn1 | 5900 nM (active) | 372 nM (active) | 13700 nM (active) | 2960 nM (active) | 14800 nM (active) | 1180 nM (active) | 7640 nM (active) | 2960 nM (active) | 4180 nM (active) | 21700 nM (active)
O=c1ccn([C@@H]2O[C@H](CO)[C@H](O)[C@@H]2F)c(=O)[nH]1 | 23500 nM (active) | 8330 nM (active) | inactive | inactive | inactive | inactive | 9610 nM (active) | inactive | inactive | inactive
CN(C)c1ccc(C(=O)NCCCCCCC(=O)NO)cc1 | 1180 nM (active) | 332 nM (active) | 153 nM (active) | 469 nM (active) | 1180 nM (active) | 118 nM (active) | 2410 nM (active) | 296 nM (active) | 132 nM (active) | 1530 nM (active)
Cn1cc(C[C@@H](N)C(=O)O)c2ccccc21 | inactive | inactive | inactive | inactive | inactive | inactive | inactive | inactive | inactive | –
C[C@@]12C(=O)OC(=O)[C@@]1(C)C1CCC2O1 | 4690 nM (active) | 2350 nM (active) | 2170 nM (active) | 2350 nM (active) | inactive | 2960 nM (active) | 3830 nM (active) | 1480 nM (active) | 2350 nM (active) | 8630 nM (active)
Nc1ccn(C2CO[C@H](CO)O2)c(=O)n1 (stereo not given in full) | inactive | inactive | inactive | inactive | inactive | inactive | inactive | inactive | inactive | inactive
CO[C@@H]1[C@@H](O)[C@H](O)[C@@H](n2c3c(Cl)cccc3c3c4c(c5c6cccc(Cl)c6[nH]c5c32)C(=O)NC4=O)O[C@@H]1CO | 235 nM (active) | 66.2 nM (active) | 273 nM (active) | 93.5 nM (active) | 4690 nM (active) | 296 nM (active) | 1210 nM (active) | 418 nM (active) | 118 nM (active) | 1370 nM (active)
CC(C)(O)[C@H]1CC[C@@](C)([C@H]2[C@@H](O)C[C@@]3(C)[C@@H]4C[C@H](O[C@@H]5O[C@H](CO)[C@@H](O)[C@H](O)[C@@H]5O)[C@H]5C(C)(C)[C@@H](O[C@@H]6OC[C@@H](O)[C@H](O)[C@@H]6O)CC[C@@]56C[C@@]46CC[C@]23C)O1 | inactive | inactive | inactive | inactive | inactive | inactive | inactive | inactive | inactive | inactive
C=C(C)[C@@H]1CC[C@]2(C)CC[C@]3(C)[C@H](CC[C@@H]4[C@@]5(C)CC[C@H](O)C(C)(C)[C@H]5CC[C@]43C)[C@@H]12 | inactive | inactive | inactive | inactive | inactive | inactive | inactive | inactive | inactive | inactive
CC(=O)OCC(=O)[C@@]1(O)CC[C@H]2[C@@H]3CCC4=CC(=O)CC[C@]4(C)[C@@H]3C(=O)C[C@@]21C | inactive | inactive | inactive | inactive | inactive | inactive | inactive | inactive | inactive | inactive
OCCN1C[C@H](O)[C@@H](O)[C@H](O)[C@@H]1CO | 9350 nM (active) | inactive | 19300 nM (active) | inactive | inactive | inactive | inactive | inactive | – | –
CC(C)N1[N]C(=C2C=c3cc(O)ccc3=N2)c2c(N)ncnc21 | 1480 nM (active) | 148 nM (active) | 344 nM (active) | 590 nM (active) | 14800 nM (active) | 5260 nM (active) | 19200 nM (active) | 18700 nM (active) | 5900 nM (active) | 485 nM (active)
C[C@@H]1CC[C@@]2(OC1)OC1CC3C4CC=C5CC(O)CCC5(C)C4CCC3(C)C1[C@@H]2C (stereo not given in full) | inactive | inactive | inactive | inactive | inactive | inactive | inactive | inactive | inactive | inactive
CC(C=CC(=O)NO)=C[C@@H](C)C(=O)c1ccc(N(C)C)cc1 | 590 nM (active) | 264 nM (active) | 1220 nM (active) | 418 nM (active) | 1480 nM (active) | 935 nM (active) | 2710 nM (active) | 935 nM (active) | 590 nM (active) | 1930 nM (active)
